A selection: hits, their analogues and other compounds. The true share with any hit is near 0.65%.
AMA1-RON2 inh: AMA1-RON2 (P. falciparum) interaction inhibition; AlphaScreen AMA1-biotinylated RON2 peptide binding; 360,000 tested, 0.2% active; Potency, µM (doses to about 58.2 µM), for the others: at the top dose activity change, negative = inhibition, hits mostly inhibitors; active means well fitted inhibition curve with a large enough effect; inconclusive means small, poorly fitted or top-dose-only effect; inactive means no such curve, though single readings can be large or run the other way;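 further: potency means the concentration at half of the fitted maximal effect; 0% = vehicle wells and -100% = peptide control; nearly all actives have a fitted effect of over 45% in size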
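AMA1 (3D7) with his tag at 25 nM final met compounds first, then biotinylated RON2 peptide at 25 nM; detection used donor plus acceptor beads, 10 µg/mL apiece, read by AlphaScreen after 30 min at room temperature.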
NS1 function inh: blocks influenza NS1 protein function; 270,000 tested, 0.4% active; Potency, µM (doses to about 46.1 µM), without a hit: at the top dose activity, positive = more growth; AID 2326; further: potency means the concentration at half of the fitted maximal effect; actives are rising curves; nearly all actives have a fitted effect of over 50% in size
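S. cerevisiae expressing influenza A NS1, grown in glucose, washed, then diluted 1:100 into pH 6.0 -URA galactose medium with 23 nl compound. Growth recovery read as OD600; NS1-free strain serves as control.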
SARS PLpro yeast: blocks SARS-CoV papain-like protease in a yeast assay. Potency, µM (series often up to 32.9 µM), inactives show at the highest dose activity, positive = growth rescue, actives largely listed as activators. 330,000 tested, 0.19% active. S. cerevisiae expressing SARS-CoV PLpro, growth rescue; further: potency means the concentration at half of the fitted maximal effect; 0% is about no effect; nearly all actives have a fitted effect of over 55% in size
NS1 inh valid: validation of influenza NS1 protein function inhibitors. 1,400 tested, under 10 active. AID 492980. activity change, negative = inhibition, % at 32.9 µM. influenza NS1 function cell assay, 15-point titration. shares compounds with NS1 function inh; further: 0% is about no effect
Flu PR8 replic: influenza NS1 inhibitors: inhibition of influenza A/PR/8/34 replication | shares compounds with NS1 function inh | MDCK infected influenza A/PR/8/34, virus titer TCID50; hits give low values | virus titer (log TCID50), log10 TCID50 at 5 µM | 95 tested, 30% active; call rule not given here
Starred values were filed as active, the others as inactive; [ ] = dose if it differs, or a comment. Unless noted, the call rests on the fitted dose curve.

For CN1CCN(CCCNC(=O)c2ccc3c(c2)N(Cc2ccc(F)cc2)CCS3)CC1 the results were AMA1-RON2 inh -11.2%, NS1 function inh 2.82µM*, SARS PLpro yeast 8.2% and NS1 inh valid -4.6.
`O=C(CSc1ccc(-c2nc3ccccc3[nH]2)cn1)Nc1ccc(S(=O)(=O)N2CCCC2)cc1` gave AMA1-RON2 inh 11.2%, NS1 function inh 14.1µM*, SARS PLpro yeast 2.6% and NS1 inh valid 9.3.
`COc1ccccc1NS(=O)(=O)c1ccc2[nH]c(=S)oc2c1` gave AMA1-RON2 inh 59.8% and SARS PLpro yeast 3.9%.
For CC(C)=CCN1CCN(Cc2cn(C(C)C)c3ccccc23)CC1CCO (configuration not stated) the results were AMA1-RON2 inh -6.8%, NS1 function inh 11.2µM*, SARS PLpro yeast 9.7% and NS1 inh valid 25.6.
`O=C(COc1ccc2c(c1)oc(=O)c1ccccc12)NC(Cc1ccc(Cl)cc1)C(=O)O` (configuration not stated) gave AMA1-RON2 inh -9.3%, NS1 function inh 11.2µM*, SARS PLpro yeast 7.3% and NS1 inh valid 21.9.
For CSc1ccc(C(c2c(C)[nH][nH]c2=O)c2c(C)[nH][nH]c2=O)cc1 the results were AMA1-RON2 inh 12.0%, NS1 function inh 3.16µM*, SARS PLpro yeast -4.8% and NS1 inh valid inconclusive.
Screening CC(C)(C)c1cc(/C=N/NC(=O)C[n+]2ccccc2)cc(C(C)(C)C)c1O returned AMA1-RON2 inh -15.3%, NS1 function inh -1.2% and SARS PLpro yeast -2.8%.
N#CC1=C(N)Oc2c(ccc3cccnc23)C1c1ccccc1 (configuration not stated) was read as AMA1-RON2 inh 64.5%, NS1 function inh -3.7% and SARS PLpro yeast 0.3%.
For Cc1ccc(CNC(=O)C2CCCN(S(=O)(=O)c3c(C)n[nH]c3C)C2)cc1 (configuration not stated) the results were AMA1-RON2 inh 2.9%, NS1 function inh -4.1% and SARS PLpro yeast 11.0%.
`CCCS(=O)(=O)NC(=O)C1(C)CCCN(C(=O)c2oc3ccccc3c2C)C1` (configuration not stated) gave AMA1-RON2 inh 7.9%.
`COc1ccc(/[N+]([O-])=C/c2ccco2)cc1` gave AMA1-RON2 inh -18.9% and SARS PLpro yeast -4.7%.
For CN1C(=O)C(C)(C)c2cc(S(=O)(=O)N3CCN(c4cccc(Cl)c4)CC3)ccc21 the results were AMA1-RON2 inh -3.9%, NS1 function inh 12.4% and SARS PLpro yeast -8.5%.
Screening Cc1cccn2c(=O)cc(CSc3nnc(NC(=O)COc4ccccc4)s3)nc12 returned SARS PLpro yeast -2.1%.
`Cc1ccnc(NC(=O)CCC(=O)N(CC(=O)NC2CCCCC2)c2ccc3c(c2)OCO3)c1` gave AMA1-RON2 inh -1.4%, NS1 function inh 22.4µM*, SARS PLpro yeast 14.3% and NS1 inh valid -8.9.
CCOC(=O)NCc1ccc2[nH]c(C)cc2c1 was read as AMA1-RON2 inh -7.9%, NS1 function inh 25.8% and SARS PLpro yeast -7.3%.
O=C(O)c1ccc(-n2nnnc2SCc2ccccc2Br)cc1 was read as AMA1-RON2 inh -0.8%, NS1 function inh -2.9% and SARS PLpro yeast -1.4%.
Cc1nc(C(F)(F)F)ccc1C(=O)N1CCC(C)(C(=O)O)C1 (configuration not stated) was read as AMA1-RON2 inh -10.8%.
CCN(CC)c1ccc(N=Cc2ccc([N+](=O)[O-])o2)cc1 was read as AMA1-RON2 inh inconclusive, NS1 function inh -36.9% and SARS PLpro yeast -58.8%.
CC(C)n1ncc2c(C(=O)N3CCN(S(=O)(=O)c4cccc(F)c4)CC3)cc(C3CC3)nc21 was read as AMA1-RON2 inh 0.0%.
For COC(=O)c1c(C)oc2ccc(N(C(=O)c3ccncc3)S(=O)(=O)c3ccccc3)cc12 the results were AMA1-RON2 inh -8.7%, NS1 function inh 3.3% and SARS PLpro yeast -4.3%.
Cc1nn(-c2ccc(F)cc2)c2nc(N)c(C#N)c(-c3ccc(O)c(O)c3)c12 was read as AMA1-RON2 inh -23.6%, NS1 function inh 3.6% and SARS PLpro yeast -0.9%.
Screening COC(=O)[C@@]12CCCCN1[C@H](c1ccc(-c3ccccc3)c(OC)c1)[C@H]1C(=O)N(C)C(=O)[C@H]12 returned AMA1-RON2 inh -14.8% and SARS PLpro yeast 3.0%.
Screening CC(NC(=O)C12CC3(C)CC(C)(CC(C)(C3)C1)C2)C(=O)O (configuration not stated) returned AMA1-RON2 inh 14.9%, NS1 function inh 6.6% and SARS PLpro yeast 0.7%.
Screening Cc1ccc([N+](=O)[O-])cc1N(CC(=O)Nc1ccc(S(=O)(=O)Nc2cccc(C(F)(F)F)c2)cc1)S(C)(=O)=O returned AMA1-RON2 inh inconclusive, NS1 function inh 15.8µM*, SARS PLpro yeast 21.5% and NS1 inh valid 9.6.
For c1cncc(-c2ccc3ncnc(NCc4cccs4)c3c2)c1 the results were SARS PLpro yeast -0.1%.
COC(=O)C1=C(c2cccc(OCc3ccccc3)c2)C[C@@H]2CC[C@H]1N2C(=O)NCc1ccc(C(C)(C)C)cc1 was read as AMA1-RON2 inh -8.2% and SARS PLpro yeast -1.5%.
O=C(O)c1cc(N/N=C/c2ccc(N3CCOCC3)s2)ccc1Cl was read as AMA1-RON2 inh 0.7%, NS1 function inh 11.2µM*, SARS PLpro yeast 28.2% and NS1 inh valid 23.1.
`C/C(=N\NC(=S)NC1CCCCC1)c1ccc(O)cc1` gave AMA1-RON2 inh 16.0% and SARS PLpro yeast 1.1%.
O=C(CSc1nc2ccccc2c(=O)n1Cc1ccco1)NCc1ccco1 was read as AMA1-RON2 inh -6.0%, NS1 function inh 5.3% and SARS PLpro yeast 3.0%.
For O=C(Cc1nc2ccccc2[nH]1)c1cccc([N+](=O)[O-])c1 the results were AMA1-RON2 inh 97.6%, NS1 function inh 6.7% and SARS PLpro yeast -1.6%.
Screening O=C(CSc1nccc(=O)[nH]1)N1N=C2/C(=C/c3ccco3)CCCC2C1c1ccco1 (configuration not stated) returned AMA1-RON2 inh -21.9% and SARS PLpro yeast 2.6%.
For CCCNC(=O)C1(C)CCCN(C(=O)Cc2cccc(OC)c2)C1 (configuration not stated) the results were AMA1-RON2 inh 0.0%.
`O=C(Cc1ccccc1[N+](=O)[O-])NCc1ccc(Cl)cc1` gave AMA1-RON2 inh 14.8%, NS1 function inh -11.1% and SARS PLpro yeast -7.4%.
O=C(NCC(=O)N(c1ccc(Cl)cc1)C(C(=O)NC1CCCC1)c1ccncc1)c1ccco1 (configuration not stated) was read as AMA1-RON2 inh 2.9%, NS1 function inh -3.0% and SARS PLpro yeast 1.2%.
`Cc1ccc(NC2=CC(=O)C(=O)c3ccccc32)cc1` gave AMA1-RON2 inh -19.3%, NS1 function inh -18.4% and SARS PLpro yeast -54.3%.
